In all, about 310,000 compounds went through this assay and about 14,000 (4.5%) showed an effect of 50% or more. Effects have a minus sign here. The entries come from a sample that favours strong results as a whole.
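Further: peak tail current of the secondary pulse compared with the same well before compound.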

Sequence of human ether-à-go-go-related gene (hERG) potassium channel (Q12809 whole entry, looked up): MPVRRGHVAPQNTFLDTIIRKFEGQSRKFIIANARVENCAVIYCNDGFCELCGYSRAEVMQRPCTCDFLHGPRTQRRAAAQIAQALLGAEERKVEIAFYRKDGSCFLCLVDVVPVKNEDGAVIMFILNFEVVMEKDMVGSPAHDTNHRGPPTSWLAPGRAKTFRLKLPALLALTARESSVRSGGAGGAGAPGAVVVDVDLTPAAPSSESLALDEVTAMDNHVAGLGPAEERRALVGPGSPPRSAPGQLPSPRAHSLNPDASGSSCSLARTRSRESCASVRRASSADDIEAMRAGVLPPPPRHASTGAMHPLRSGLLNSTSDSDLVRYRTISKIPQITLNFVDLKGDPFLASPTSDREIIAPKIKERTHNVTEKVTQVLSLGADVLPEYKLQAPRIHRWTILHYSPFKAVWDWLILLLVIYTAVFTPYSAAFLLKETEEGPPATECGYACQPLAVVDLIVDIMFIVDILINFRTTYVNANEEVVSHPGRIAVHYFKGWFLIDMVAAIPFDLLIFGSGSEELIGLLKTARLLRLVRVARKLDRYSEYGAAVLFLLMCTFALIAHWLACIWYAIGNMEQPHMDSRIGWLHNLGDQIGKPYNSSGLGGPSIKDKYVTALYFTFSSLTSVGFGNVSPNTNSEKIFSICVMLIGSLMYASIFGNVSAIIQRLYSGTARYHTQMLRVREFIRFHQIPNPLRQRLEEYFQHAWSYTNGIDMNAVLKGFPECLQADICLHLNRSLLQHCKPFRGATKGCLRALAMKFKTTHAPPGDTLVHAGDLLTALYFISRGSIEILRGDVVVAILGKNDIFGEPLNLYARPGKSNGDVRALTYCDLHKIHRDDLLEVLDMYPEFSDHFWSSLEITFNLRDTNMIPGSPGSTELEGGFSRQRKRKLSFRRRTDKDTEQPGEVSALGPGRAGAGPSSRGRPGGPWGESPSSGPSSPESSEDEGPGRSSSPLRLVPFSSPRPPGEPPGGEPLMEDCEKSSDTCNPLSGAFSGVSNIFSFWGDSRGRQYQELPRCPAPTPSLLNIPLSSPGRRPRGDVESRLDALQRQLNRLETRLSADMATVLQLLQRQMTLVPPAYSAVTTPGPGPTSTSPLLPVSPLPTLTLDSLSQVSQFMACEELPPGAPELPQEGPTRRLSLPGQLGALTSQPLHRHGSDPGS

This assay has as its target human ether-à-go-go-related gene (hERG) potassium channel (human, UniProt Q12809). The experiment in a line: primary screen, population patch clamp on CHO cells stably expressing hERG; higher = less effect of the substance.
As to `Cc1ccccc1-n1cc(CNCc2c(C(=O)N(C)C)nc3ccc(Cl)cn23)cn1`, the “hERG current change (%, negative = inhibition) at 10uM” value was -7.4%.
The value for `COc1cc(S(=O)(=O)N2CCN(C(=O)c3ccco3)CC2)c(OC)cc1C` was 6.03%; that for `O=C(c1ccc2n[nH]nc2c1)N1CCN(c2ccc(C(F)(F)F)cn2)CC1` was -26.7%.
As to `COCCCn1c(=N)c(C(=O)NC2CCCCC2)cc2c(=O)n3ccccc3nc21`, the “hERG current change (%, negative = inhibition) at 10uM” value is given as -78.8%.
For the compound `CC1CCN(CC(O)Cn2c3ccccc3c3ccccc32)CC1` (stereo not drawn), the “hERG current change (%, negative = inhibition) at 10uM” value was -54%.
The value for `OCCC1CN(Cc2cccc3nccnc23)CCN1Cc1ccc(F)cc1` (stereo not drawn) was -30.8%; that for `CC(=C/C(=O)O)/C(=C/c1ccccc1)C(=O)O` was 15.6%; that for `Cc1nnc(SCC(N)=O)n1CC1CCCO1` (stereo not drawn) was 3.55%.
Regarding `c1ccc(-c2csc3ncnc(NCCCN4CCOCC4)c23)cc1`, the “hERG current change (%, negative = inhibition) at 10uM” value is given as -13.2%.
The figure for `Cn1nc(C(=O)N2CCN(c3ccccc3)CC2)c2c1-c1ccccc1S(=O)(=O)C2` is -40.9%; for `O=C(Nc1ccnn1C1CCN(Cc2ccccc2)CC1)C1CCCC1` it is -36.7%; for `Fc1ccc(-[n+]2nc(Nc3ccccc3)sc2-c2cccc(Cl)c2Cl)cc1.[Cl-]` it is 8%.
For `CC(=O)N/C(=N/c1nc(C)cc(C)n1)Nc1ccc(C)cc1C`, the “hERG current change (%, negative = inhibition) at 10uM” value is -10.6%.
The figure for `O=C1CNC(=S)N1C(CO)c1ccccc1` (stereo not drawn) is 22.2%.
As for `Cc1c(C)c2ccc(OCC(=O)NC3CCN(Cc4ccccc4)CC3)c(C)c2oc1=O`, the “hERG current change (%, negative = inhibition) at 10uM” value amounted to -42.7%.
On to `O=C(N/C(=C\c1ccc2c(c1)OCO2)C(=O)N1CCOCC1)c1cccs1`, for which the “hERG current change (%, negative = inhibition) at 10uM” value was -42.8%.
The value for `N#Cc1c(N2CCN(C(=O)c3ccco3)CC2)nc(-c2ccccc2)c2c1CCCC2` was -5.84%; that for `CCOc1ccc(C(=S)N2CCN(C)CC2)cc1` was -82.2%; that for `CN1CCN(C(=O)C2=C[C@@H](c3ccc(C(F)(F)F)cc3)C[C@@H](OCc3ccc(CO)cc3)O2)CC1` was -52.6%.
The figure for `COc1ccccc1N(C)S(=O)(=O)c1ccc(C(=O)OCC(=O)NCCC2=CCCCC2)cc1` is -4.24%.
The value for `CC(C)[C@H](NC(=O)[C@H]1N2C(=O)c3ccccc3C2SC1(C)C)C(=O)NCc1ccco1` (stereo partly drawn) was 2.21%.
On to `Cc1ccc(CN2CC(C(=O)OCc3ccccc3Cl)CC2=O)cc1` (stereo not drawn), for which the “hERG current change (%, negative = inhibition) at 10uM” value is 0.354%.
The figure for `O=C(NCc1ccncc1)c1cccc(S(=O)(=O)Nc2ccc(SC(F)F)cc2)c1` is -3.21%.
Turning to `CC1CCN(c2ccc3nnc(CCC(=O)N4CCN(c5ccccc5F)CC4)n3n2)CC1`, the “hERG current change (%, negative = inhibition) at 10uM” value is on record as -62.6%.
The value for `CC(=O)c1c(C)n(C)c2ccc(OC(=O)c3ccc([N+](=O)[O-])cc3)cc12` was 17.2%; that for `Cc1cc(C)cc(-n2nnc(C(=O)NCc3ccco3)c2N)c1` was -29.8%.
The value for `ON1C(c2ccc(Cl)cc2Cl)N(O)[C@H]2CCCC[C@H]21` (stereo partly drawn) was -1.85%; that for `CCCc1ccc(OCC(O)CN2CCCC2)cc1.Cl` (stereo not drawn) was -27.8%.
The figure for `COc1ccc(-n2nnnc2SCC(=O)Nc2cc(OC)c([N+](=O)[O-])cc2C)cc1` is 42.4%.
As to `CCC(=NCCCN(CC)CC)c1c(O)n(C2CCCCC2)c(=O)[nH]c1=O`, the “hERG current change (%, negative = inhibition) at 10uM” value is reported as -52.9%.
The value for `CCN1CCN(Cc2ccccc2NC(=O)Nc2ccc(C)cc2)CC1` was -0.992%; that for `COc1ccc(S(=O)(=O)N(C)C)cc1NC(=O)COC(=O)CC1CCCC1` was -72.8%; that for `C=CCOc1ccc(/C=N/NC(=O)CN2CCOCC2)cc1OCC` was 12.4%.
Take `CN1CCN(C(=O)c2cc3ccccc3oc2=O)CC1`: the “hERG current change (%, negative = inhibition) at 10uM” value turned out to be 6.08%.
The value for `O=S(=O)(Nc1c(O)ccc2ccccc12)c1cccc2ccccc12` was 6.79%; that for `CCn1cc(C(=O)N2CCN(Cc3ccc4c(c3)OCO4)CC2)c(=O)c2ccc(C)nc21` was -1.84%; that for `O=C(CN1C(=O)NC2(CCCCC2)C1=O)N1CCN(S(=O)(=O)c2ccc(Cl)s2)CC1` was 4.79%.
The figure for `CCN(CC(=O)Nc1ccc(NC(C)=O)cc1)C(=O)c1cc(-c2ccccc2)nn1-c1ccccc1` is 8.43%; for `Cc1cc2ccccc2n1CCNC(=O)c1cccs1` it is -0.757%.
The value for `O=C1c2ccccc2C(=O)N1C(CO)C(O)c1ccc([N+](=O)[O-])cc1` (stereo not drawn) was -5.29%.
Take `COc1cc(/C=C(\C#N)C(=O)Nc2ccccc2)ccc1OCCN1CCOCC1`: the “hERG current change (%, negative = inhibition) at 10uM” value was -21.7%.
The figure for `Cc1ccc(NC(=S)N2CCN(Cc3ccc4c(c3)OCO4)CC2)c(C)c1` is -1.01%.

The values above are taken from PMC4336329 (PLoS ONE, 2015).
